FXN GAA850 act – FXN promoter activators, primary screen, cell-based, luciferase luminescence, HEK293 lucGAA850. HEK293 lucGAA850 FXN promoter luciferase reporter, 24 h; percent of 10 µM SAHA response. activation, % at 6 µM. hit rate 0.56% among 360,000. AID 540364, 2011;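 active = activation above the average of all compounds screened plus 3 SD, cutoff fixed separately per campaign, cut at about 7.5% in these data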
Wnt bcat act – Wnt/beta-catenin pathway activators, primary screen, cell-based, plate reader, single point | Wnt/beta-catenin reporter cell assay, activator | activation, % at 9.35 µM | hit rate 1.2% among 300,000 | AID 743398, 2014; in the data active = activation above about 30%, passing the limit was not always enough; inconclusive = no clear call, values can overlap the other calls
MITF TRPM1 HTS – activators of MITF-driven TRPM1 promoter reporter, primary screen, cell-based, SK-MEL-5, luciferase, single point; SK-MEL-5 TRPM1-promoter luciferase, 24 h; % of positive control, neutral wells = 0; activation, % at 12.5 µM; hit rate 0.75% among 300,000; AID 588334, 2011;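 active = mean activation of at least 80% with every replicate also reaching 80%; inconclusive = mean reaches 80% but some replicate falls short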
AHR activator – AHR activators, primary screen, cell-based, luminescence, luciferase reporter, human | AID 2796, 2010 | Aryl hydrocarbon receptor (Homo sapiens), P35869 | AHR-responsive luciferase reporter cells | activation, % at 5 µM | hit rate 2.5% among 320,000; in the data active = activation above about 47%
Target sequence (P35869 whole entry, looked up): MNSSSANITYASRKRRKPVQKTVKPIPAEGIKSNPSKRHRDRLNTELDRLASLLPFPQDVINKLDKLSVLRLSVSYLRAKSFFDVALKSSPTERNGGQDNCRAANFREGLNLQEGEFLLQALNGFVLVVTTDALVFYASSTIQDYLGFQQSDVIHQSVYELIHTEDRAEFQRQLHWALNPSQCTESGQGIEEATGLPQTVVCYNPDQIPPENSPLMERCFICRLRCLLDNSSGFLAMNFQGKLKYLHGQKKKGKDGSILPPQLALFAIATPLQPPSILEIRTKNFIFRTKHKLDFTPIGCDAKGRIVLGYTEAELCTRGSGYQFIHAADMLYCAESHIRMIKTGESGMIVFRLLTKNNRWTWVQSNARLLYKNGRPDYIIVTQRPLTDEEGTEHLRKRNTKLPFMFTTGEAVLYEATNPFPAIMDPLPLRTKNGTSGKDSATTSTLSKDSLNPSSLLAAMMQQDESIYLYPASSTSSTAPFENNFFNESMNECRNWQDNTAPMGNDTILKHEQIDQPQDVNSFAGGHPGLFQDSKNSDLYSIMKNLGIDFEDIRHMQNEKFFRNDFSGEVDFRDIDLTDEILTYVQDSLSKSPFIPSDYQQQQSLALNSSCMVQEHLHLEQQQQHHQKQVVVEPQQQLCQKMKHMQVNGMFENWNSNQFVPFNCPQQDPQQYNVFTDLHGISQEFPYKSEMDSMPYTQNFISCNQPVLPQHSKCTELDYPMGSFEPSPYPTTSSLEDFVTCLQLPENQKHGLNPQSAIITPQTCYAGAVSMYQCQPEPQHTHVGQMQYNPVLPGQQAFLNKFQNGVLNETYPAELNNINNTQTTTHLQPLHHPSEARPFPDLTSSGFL
esBAF inh – Bmi1 luciferase reporter increase in mESCs, primary screen, esBAF inhibitor project, mouse ES cells, Bmi1 luciferase knock-in, single point; 24 h; 100% = twice the neutral-well signal; reporter increase, % at 12.5 µM; hit rate 2% among 350,000; AID 602393, 2012; in the data active = activation above about 40%; inconclusive = no clear call, values can overlap the other calls;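 also: a rise in the Bmi1 reporter signal indicates esBAF inhibition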
Hits are given with their value. Only some compounds are listed: those with a hit (about 4.2% of all), similar ones and a draw of the others.

Screening CNC[C@H]1Oc2c(NC(=O)Nc3ccc4c(c3)OCO4)cccc2C(=O)N([C@@H](C)CO)C[C@H]1C returned esBAF inh inactive.
Screening COc1ccc(/C=C/c2c(-c3cccc(C)c3)oc3ccc(N4CCOCC4)cc23)cc1 returned FXN GAA850 act inactive, Wnt bcat act inactive, MITF TRPM1 HTS inactive, AHR activator 62 and esBAF inh inactive.
Screening Cc1csc(NC(=O)c2cc(C)on2)n1 returned FXN GAA850 act inactive, Wnt bcat act 40, MITF TRPM1 HTS inactive, AHR activator inactive and esBAF inh inactive.
For COc1ccc(N/C=C\C(=O)c2ccc(C)cc2)cc1OC the results were FXN GAA850 act inactive, Wnt bcat act inactive, MITF TRPM1 HTS inactive, AHR activator inactive and esBAF inh 52.
Screening COc1ccc(CCNC(=O)c2cccn2C)cc1 returned FXN GAA850 act inactive, Wnt bcat act inactive, MITF TRPM1 HTS inactive, AHR activator inactive and esBAF inh 50.
For COc1ccc(NC(=O)c2cc(-c3cc(C)cc(C)c3O)n[nH]2)cc1Cl the results were FXN GAA850 act inactive, Wnt bcat act inactive, AHR activator 80 and esBAF inh inactive.
For Cc1ccc(NC(=O)Nc2cccs2)c(Cl)c1 the results were FXN GAA850 act inactive, Wnt bcat act 55.3, MITF TRPM1 HTS inactive and AHR activator inactive.
Screening O=C(N[C@H]1CC[C@@H](CCNS(=O)(=O)Cc2ccccc2)O[C@@H]1CO)c1ccc2c(c1)OCO2 returned esBAF inh inactive.
For Oc1ccc(N=C/C=C/c2cccc(Br)c2)cc1-c1nc2ccccc2s1 the results were FXN GAA850 act 13.7, MITF TRPM1 HTS inactive and AHR activator inactive.
For O=C(Nc1ccc(N2CCN(C(=O)c3cccs3)CC2)cc1)c1ccccc1F the results were FXN GAA850 act inactive, Wnt bcat act inactive, MITF TRPM1 HTS inactive, AHR activator inactive and esBAF inh inactive.
For CC1CN(C(=O)Nc2ccc3c(c2)OCO3)CC(C)O1 (stereo not drawn) the results were FXN GAA850 act inactive, MITF TRPM1 HTS inactive, AHR activator 51.9 and esBAF inh inactive.
O=C(NNC(=S)Nc1ccccc1)c1cccc(Br)c1 was read as FXN GAA850 act inactive, MITF TRPM1 HTS inactive, AHR activator inactive and esBAF inh 46.9.
For CCc1csc(N2[C@@H](C#N)[C@H](c3ccc(-c4cccc(F)c4)cc3)[C@@H]2CO)n1 the results were esBAF inh inactive.
For CCS(=O)(=O)c1ccc2oc(Nc3ccccc3C)nc2c1 the results were FXN GAA850 act inactive, MITF TRPM1 HTS inconclusive, AHR activator inactive and esBAF inh 55.
CCS(=O)(=O)Nc1ccc2c(c1)C(=O)N(C)C[C@@H](OC)[C@H](C)CN(CCC(F)(F)F)[C@H](C)CO2 was read as esBAF inh inactive.
For COc1ccc(NC(=O)/C(C#N)=C/c2ccc[nH]2)c(OC)c1 the results were FXN GAA850 act inactive, Wnt bcat act inactive, MITF TRPM1 HTS inactive, AHR activator inactive and esBAF inh inactive.
Screening C[C@@H]1CN([C@H](C)CO)C(=O)Cc2cc(NC(=O)Nc3ccc(C(F)(F)F)cc3)ccc2O[C@H]1CN(C)S(C)(=O)=O returned esBAF inh inactive.
Cc1occc1C(=O)N/N=C/C(Br)=C\c1ccccc1 was read as FXN GAA850 act inactive, Wnt bcat act 58 and AHR activator inactive.
Cc1cc(Br)ccc1OCC(=O)NC1CCCC1 was read as FXN GAA850 act inactive, Wnt bcat act inactive, MITF TRPM1 HTS inactive, AHR activator inactive and esBAF inh 51.9.
For CO[C@@H]1CN(C)C(=O)c2cc(NC(=O)Nc3cccc(F)c3)ccc2OC[C@@H](C)NC[C@@H]1C the results were esBAF inh inactive.
For Fc1ccccc1-c1nc2ccccc2[nH]1 the results were FXN GAA850 act inactive, Wnt bcat act 55.9, MITF TRPM1 HTS 84.9 and AHR activator inactive.
CCOc1ccc(N=Nc2c(C)[nH]n(-c3ccccc3)c2=O)cc1 was read as FXN GAA850 act inactive, Wnt bcat act inactive, MITF TRPM1 HTS inactive, AHR activator 50 and esBAF inh inactive.
C(=NN1CCCCCC1)c1ccc2c(c1)OCO2 was read as FXN GAA850 act inactive, Wnt bcat act 33, MITF TRPM1 HTS inactive and esBAF inh inactive.
`O=C(Nc1cc(Cl)ccc1Cl)c1noc2c1CCCC2` gave FXN GAA850 act inactive, Wnt bcat act inactive, MITF TRPM1 HTS inactive, AHR activator 75.1 and esBAF inh inactive.
CC(=O)N1[C@H](C(=O)NC2CCCCC2)[C@@H](CO)[C@@H]2Cn3c(cccc3=O)[C@@H]21 was read as esBAF inh inactive.
Screening N=c1n(CCN2CCCCC2)c2ccccc2n1CC(=O)c1ccc(Cl)c(Cl)c1 returned FXN GAA850 act inactive, Wnt bcat act inactive and AHR activator 111.
Screening CCOc1ccc(-c2c(C(=O)N/N=C(\C)c3ccncc3)nnn2-c2nonc2N)cc1 returned FXN GAA850 act inactive, Wnt bcat act inactive, MITF TRPM1 HTS inactive, AHR activator inactive and esBAF inh inactive.
Screening CO[C@@H]1CN(C)C(=O)c2cc(NS(C)(=O)=O)ccc2OC[C@@H](C)N(C(=O)C2CCCC2)C[C@@H]1C returned esBAF inh inactive.
Screening CC(=O)c1c(C)[nH]c(C(=O)Nc2ccccn2)c1C returned FXN GAA850 act inactive, Wnt bcat act inactive, MITF TRPM1 HTS inactive, AHR activator 71 and esBAF inh inactive.
Screening C[C@H](CO)N1C[C@H](C)[C@@H](CN(C)Cc2ccncc2)Oc2ncc(C#Cc3ccccn3)cc2C1=O returned esBAF inh inactive.
`COc1ccc2c(OC)cc(-c3ccccc3)nc2c1` gave FXN GAA850 act inactive, MITF TRPM1 HTS inactive, AHR activator 70 and esBAF inh inactive.
Screening O=C(COc1ccc(Br)cc1Br)NC(=O)NC1CCCC1 returned FXN GAA850 act inactive, Wnt bcat act inactive, MITF TRPM1 HTS 104.5 and AHR activator inactive.
`CCc1ccc2c(c1)C1(NN=C(c3ccc(C)cc3)S1)C(=O)N2` (stereo not drawn) gave FXN GAA850 act inactive, AHR activator 55 and esBAF inh inactive.
Screening Cc1ccc(C(=O)COc2cc(O)c3c(=O)cc(-c4ccccc4)oc3c2)cc1 returned FXN GAA850 act inactive, Wnt bcat act inactive, AHR activator inactive and esBAF inh inactive.
`Cn1c2ccccc2c2cc(C(=O)NNC(=O)CCl)sc21` gave FXN GAA850 act inactive, Wnt bcat act inactive, MITF TRPM1 HTS inactive and AHR activator 61.5.
Screening Cc1cccc(-c2noc(CCc3ccccc3)n2)c1 returned FXN GAA850 act inactive, Wnt bcat act inconclusive, AHR activator inactive and esBAF inh 63.
`C[C@@H]1CN([C@H](C)CO)C(=O)c2cc(C#CCN(C)C)cnc2O[C@H]1CN(C)C(=O)NC1CCCCC1` gave esBAF inh inactive.
CCOc1[nH]n(-c2ccccc2)c(=O)c1C=NCc1cccnc1 was read as FXN GAA850 act inactive, Wnt bcat act inactive, MITF TRPM1 HTS inactive, AHR activator 59.4 and esBAF inh inactive.
